Screens (PubChem)
Only a selection was taken, and hits are over-represented in it overall.
CD40 NFkB inh = CD40 pathway inhibition in BL2 cells | BL2 NF-kB luciferase reporter, CD40L-induced, 4 h | inhibition, % at 10 µM | 0.94% of 83,000 active | AID 1053188;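 active means mean inhibition of at least 50% with a set share of replicates also reaching that level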;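 further: 0% = neutral control wells and 100% = IKK inhibitor VII at 50 µM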
* = called active by the depositor; [ ] = another dose, or the depositor's remark.

SMILES | CD40 NFkB inh
CC(=O)N(C)C[C@H]1Oc2ccc(N(C)C)cc2C(=O)N(C)C[C@H]1C | 1.3
O=C(c1cc(-c2ccc3c(c2)OCO3)on1)N1CCCCC1 | 54.4*
COc1ccc2c3c(n(C)c2c1)[C@@H](CO)NCC31CCN(C(=O)c2ccc(F)cc2)CC1 | 6.4
COc1ccc2c3c([nH]c2c1)[C@@H](CO)N(C(=O)C1CCOCC1)CC31CCN(Cc2cccc(F)c2)CC1 | -1.0[25 µM]
CC(=O)N1C[C@@H]2C(c3ccc(Br)cc3)[C@H](C1)N2CC(F)(F)F (some centres not stated) | 0.4
O=C(N/N=C/c1cccc(O)c1)c1ccc2c(c1)OCCO2 | 75.1*
CCCCCCCC[n+]1cccc2c3ccccc3ccc21 | 93.2*
Nc1ccc(S(N)(=O)=O)cc1N | -44.6
O=C(C[C@H]1C[C@H]2c3cc(NC(=O)C4CCC4)ccc3O[C@H]2[C@H](CO)O1)NCc1ccc(Cl)cc1 | 11.2[25 µM]
CC(=O)N(C)C[C@@H]1Oc2ccc(N)cc2C(=O)N(C)C[C@H]1C | 4.6
CCN(CC)S(=O)(=O)c1cccc(C(=O)N/N=C2\CC(=O)CC(C)(C)C2)c1 | 7.9
N#Cc1c(NCCCO)nc(NCc2ccccc2)c2c1CCN(Cc1ccccc1)C2 | -1.2
CC(=O)NCCc1ccc(C(=O)COC(=O)c2cccs2)cc1 | 77.2*
CCN(CC)CCNc1ccnc2cc(Cl)ccc12 | -7.0
CNC[C@H]1Oc2ccc(N)cc2CC(=O)N(C)C[C@@H]1C | -8.0
O=S(=O)(c1ccccc1)N1CCCCN2[C@H](CO)[C@@H](c3ccc(-c4ccccc4F)cc3)[C@@H]2C1 | -12.4[25 µM]
S=C(N/N=C1\CCc2ccccc21)NC1CCCCC1 | 61.9*
CN(C)C(=O)c1ccc(-c2ccc3c(c2)[C@@H]2[C@@H](CCN2C(=O)C2CCCCC2)[C@@H](CO)N3C)cc1 | -4.2
CN(C)C(=O)c1cccc(-c2ccccc2[C@@H]2[C@@H](C#N)N(C(=O)C3CC3)[C@H]2CO)c1 | -31.2[25 µM]
N#Cc1cccc(-c2ccc3c(c2)[C@H]2[C@H](CCN2C(=O)CN2CCOCC2)[C@@H](CO)N3)c1 | -7.1[25 µM]
CCOc1ccccc1C=NN1CCCCCC1 | 7.0
N#C[C@@H]1[C@H](c2ccccc2C2=CCCC2)[C@@H](CO)N1C(=O)CN1CCOCC1 | -5.1[25 µM]
C1CCC(C(CC2CCCCN2)C2CCCCC2)CC1 (configuration not stated) | 77.7*
O=C(CCS(=O)(=O)c1ccccc1)N(CCCN1CCOCC1)c1nc2ccccc2s1 | 96.2*
COc1ccccc1-c1ccc([C@@H]2[C@@H](C#N)N(C(=O)NC(C)C)[C@@H]2CO)cc1 | -22.8
SMILES | CD40 NFkB inh
C[C@H]1CN(C)C(=O)c2cc([N+](=O)[O-])ccc2O[C@H]1CN(C)C(=O)OC(C)(C)C | -2.0
COCC#Cc1ccc([C@H]2[C@@H](CO)N3C(=O)CN(C(=O)c4ccncc4)C[C@H]23)cc1 | 2.5[25 µM]
CC[N+]1(C)CCC(O)(c2ccc(OC)cc2)C(C(=O)c2ccc(OC)cc2)C1 (configuration not stated) | 97.2*
C[C@H](CO)N1C[C@H](C)[C@H](CN(C)Cc2ccc(Oc3ccccc3)cc2)OCc2ccccc2-c2c(n(C)c3ccccc23)C1=O | -9.3[25 µM]
Cc1nc2ccccc2c(=O)n1CCN1CCOCC1 | -3.8
Cc1ccc(-n2ccnc(SCC(=O)NC3CCCC3)c2=O)cc1Cl | 3.0
CCCNC(=O)Nc1ccc2c(c1)OC[C@H](C)N(C(=O)C1CCOCC1)C[C@H](C)[C@H](OC)CN(C)C2=O | -5.1[25 µM]
N#Cc1cccc(-c2ccc([C@H]3[C@@H](CO)N4CCCCN(C(=O)Nc5cccc(F)c5)C[C@@H]34)cc2)c1 | 33.6[25 µM]
COc1ccccc1-c1ccc([C@@H]2[C@@H](CO)N3CCCCN(C(=O)NC4CCCC4)C[C@H]23)cc1 | 7.3[25 µM]
O=C(NC1CC1)c1ccc(-c2nc3ccccc3s2)s1 | 75.4*
O=C1NCCOCn2nncc2CC[C@H]1Cc1ccccc1 | 2.9
CCn1nccc1C(=O)Nc1nc2ccccc2n1CCN1CCCCC1 | -16.7
O=C(C1CCCC1)N1CC(=O)N2[C@H](C1)[C@H](c1ccc(C#CCc3ccccc3)cc1)[C@@H]2CO | 23.9
C[C@@H]1CN([C@@H](C)CO)C(=O)c2c(c3ccccc3n2C)-c2ccccc2CO[C@H]1CN(C)Cc1cccc(C(F)(F)F)c1 | 78.3*[25 µM]
CCCCCCCCCC[n+]1cccc2c3ccccc3ccc21 | 93.8*
COC(=O)CCNS(=O)(=O)c1ccc2ccccc2c1 | 10.0
CC(C)NC(=O)N(C)C[C@@H]1Oc2ncccc2C(=O)N(C)C[C@H]1C | 5.0
O=C(COC(=O)c1cccs1)c1ccc2ccccc2c1 | -83.3
C/C=C/c1ccccc1[C@H]1[C@@H](C#N)N(C(=O)CN2CCOCC2)[C@H]1CO | 0.6[25 µM]
c1ccc2[nH]c(-c3ccc4c(c3)OCO4)nc2c1 | 14.3
Cc1cccc(S(=O)(=O)N(C)C[C@H]2OCc3ccccc3-c3ccccc3C(=O)N([C@@H](C)CO)C[C@H]2C)c1 | -7.7
OCCNCCCCOc1ccc(F)cc1 | 5.5
COc1ccccc1C(=O)NCCC(=O)Nc1ccc(C)cn1 | 7.9
C[C@@H]1CN([C@@H](C)CO)C(=O)c2c(c3ccccc3n2C)-c2ccccc2CO[C@@H]1CN(C)S(=O)(=O)c1ccc([N+](=O)[O-])cc1 | 30.9[25 µM]
CC=Cc1ccc2n(c1=O)C[C@H]1[C@H](CO)[C@@H](C(=O)NCC)[C@@H]2N1Cc1nccs1 (mixture of isomers) | -2.9[25 µM]
SMILES | CD40 NFkB inh
O=C(NC1=NCCS1)c1ccc(N2CCCC2=O)cc1 | -31.8
CNC[C@@H]1Oc2ccc(NC(C)=O)cc2CC(=O)N(C)C[C@H]1C | -1.7
O=C(Nc1ccccc1)c1cn2ccccc2n1 | 68.9*
CCOC(=O)c1cn2nc(N3CCCCC3)ccc2n1 | 66.3*
CNC[C@H]1Oc2ccc(NC(C)=O)cc2C(=O)N(C)C[C@@H]1C | 5.2
COc1ccc2c3c(n(C)c2c1)[C@H](CO)N(CC1CC1)CC31CCN(C(=O)Nc2ccc(F)cc2F)CC1 | 7.1
COc1cccc(CN2[C@@H]3CNC[C@H]2C3c2ccc(-c3ccc(C)cc3)cc2)c1 (some centres not stated) | 0.9
C[C@@H]1CN([C@@H](C)CO)C(=O)c2cc(N(C)C)ccc2O[C@@H](C)CCCCO[C@@H]1CN(C)S(=O)(=O)c1cn(C)cn1 | -2.1[25 µM]
COc1ccccc1NC(=O)N1CC(=O)N2[C@H](CO)[C@@H](c3ccc(-c4cccc(C)c4)cc3)[C@@H]2C1 | 11.1[25 µM]
CN1C(=O)c2cc(NC(=O)C3CC3)ccc2OC[C@@H]2O[C@@H](CC(=O)NCc3ccccc3F)CC[C@H]21 | -8.3
C[C@H](CO)N1C[C@H](C)[C@@H](CN(C)Cc2ccccc2)Oc2cc(C#CC3CC3)ccc2S1(=O)=O | 14.9[25 µM]
O=C(Cc1ccccc1)N1CC[C@@H]2[C@@H](CO)Nc3ccc(C#Cc4cccc(F)c4)cc3[C@@H]21 | 2.4[25 µM]
COc1ccccc1C(=O)OCC(=O)Nc1ccc(Cl)cn1 | 48.9*
C[C@@H]1CN([C@H](C)CO)C(=O)c2cc(NS(=O)(=O)c3cccs3)ccc2O[C@@H](C)CCCCO[C@@H]1CN(C)Cc1ccc(Cl)c(Cl)c1 | 42.4[25 µM]
CC(NCC(O)CP(=O)(O)CC1CCCCC1)c1ccc(Cl)c(Cl)c1 (configuration not stated) | 1.9[25 µM]
CCOC(=O)c1c(NC(=O)CN2CCCCC2)sc(CN(C)C)c1-c1ccccc1 | 23.1
C[C@H]1CN([C@@H](C)CO)C(=O)c2c(c3ccccc3n2C)-c2ccccc2CO[C@@H]1CN(C)S(=O)(=O)c1ccc([N+](=O)[O-])cc1 | 50.1*[25 µM]
O=C1C=CC(=O)C2=C1C1c3ccccc3C2c2ccccc21 | 58.8*[25 µM]
CO[C@@H]1CN(C)C(=O)c2ccc(NC(=O)Nc3cccc(Cl)c3)cc2OC[C@H](C)N(C(=O)Nc2c(C)noc2C)C[C@H]1C | -6.3
